Results as given in PubChem BioAssay (NCI).
The panel holds about 83,000 compounds, 20% with a hit somewhere; the sample as a whole holds those more often.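 Assay: single dose, 48 h. Readout: percent growth (0 = no net growth; negative = cell death). Active: <10.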 A number with no mark means an inactive call. Active and inactive are the calls of the source.

What was measured:
Experiment in all cases: NCI-60 one-dose screen, 48 h (100 = growth as untreated, 0 = no growth, -100 = all killed)
Conditions in all cases: 10 µM unless noted
NCI-H23 lung = system: NCI-H23 lung
NCI-H226 lung = system: NCI-H226 lung
HOP-62 NSCLC = system: HOP-62 NSCLC
NCI-H460 lung = system: NCI-H460 lung
HOP-92 NSCLC = system: HOP-92 NSCLC
NCI-H522 lung = system: NCI-H522 lung
A549/ATCC NSCLC = system: A549/ATCC NSCLC
786-0 renal = system: 786-0 renal
COLO 205 colon = system: COLO 205 colon
DU-145 prostate = system: DU-145 prostate
K-562 leukemia = system: K-562 leukemia
MALME-3M melanoma = system: MALME-3M melanoma
MDA-MB-231 breast = system: MDA-MB-231 breast
RXF 393 renal = system: RXF 393 renal
SF-268 CNS = system: SF-268 CNS
SF-295 CNS = system: SF-295 CNS
SF-539 CNS = system: SF-539 CNS
UACC-257 melanoma = system: UACC-257 melanoma
M14 melanoma = system: M14 melanoma

SMILES	growth (NCI-H23 lung)	growth (NCI-H226 lung)	growth (HOP-62 NSCLC) [%]	growth (NCI-H460 lung)	growth (HOP-92 NSCLC)	growth (NCI-H522 lung)	growth (A549/ATCC NSCLC)	growth (786-0 renal)	growth (COLO 205 colon)	growth (DU-145 prostate) [%]	growth (K-562 leukemia)	growth (MALME-3M melanoma)	growth (MDA-MB-231 breast)	growth (RXF 393 renal)	growth (SF-268 CNS) [%]	growth (SF-295 CNS)	growth (SF-539 CNS)	growth (UACC-257 melanoma)	growth (M14 melanoma)
CC(C)(C)OC(=O)CN1CCc2c(sc3ncnc(N4CCN(c5ccc(F)cc5)CC4)c23)C1	88.2%	73.1%	93.2	88.6%	84%	82%	90.3%	81.8%	86.4%	90.1	87.7%	90.6%	75.7%	92.2%	81.9	104%	81.6%	97.7%	98.4%
N#CSc1c[nH]c2ccc(/C=C/C(=O)/C=C(O)/C=C/c3ccc4[nH]cc(SC#N)c4c3)cc12	25.3%	31.6%	28.1	12.5%	-21.3% (active)	-63.9% (active)		13.9%	-39.7% (active)	29	-15.2% (active)	20.7%	22.8%	9.89% (active)	35.5	57.3%	13.5%	25.9%	-5.11% (active)
COc1ccc(-c2nc(SCC(=O)Nc3nc4ccc(C)cc4s3)[nH]c(=O)c2C#N)cc1OC	103%	83.6%	74.8	100%	102%	105%	105%	105%	115%	114	94.4%	103%	97.9%	113%	95.9	96.4%	92.9%	103%	91.3%
Nc1[nH]nc2nc(-c3ccccc3)n3c4ccccc4nc3c12	99.9%	95.6%	95.7	93%	122%	82.7%	101%	106%	112%	117	106%	108%	97.9%	93.9%	107	93.2%	103%	105%	99.5%
COc1ccc(-c2cn(Cc3cc4ccccc4s3)nn2)cc1OCCN1CCCCC1	78.3%	95.6%	84	90%	50%	91.7%	80.2%	69.1%	60.7%	85.7	16.3%	5.75% (active)	45.9%	44.2%	70.8	70.6%	79.7%	41.1%	-29.4% (active)
COc1cc2ncnc(Nc3ccc(F)c(Cl)c3)c2cc1OCC(=O)N1CCOCC1	90.7%	102%	98.1	99.5%	92.1%	33%	74.8%	78.5%	106%	57.3	88.4%	98.2%	108%	107%	75.3	90.6%	97.7%	106%	90.4%
c1cc(OCCCCCOc2cccc(-c3nc4ccccc4[nH]3)c2)cc(-c2nc3ccccc3[nH]2)c1	3% (active)	10.2%	39.1	6.73% (active)	-29.3% (active)	-14.8% (active)	13.9%	19.8%	-59.1% (active)	33.2	9.81% (active)	-13.6% (active)	19.6%	6.51% (active)	61.3	8.95% (active)	28.3%	22.9%	20.1%
O=c1oc2c(cnc3ccccc32)cc1-c1cccc(Cl)c1	101%	96.2%	113	106%	81.7%	101%	104%	106%	118%	108	89%	103%	97.6%	112%	98.8	101%	95.2%	101%	112%
Oc1c(CN2CCC(N3CCOCC3)CC2)cc(Cc2cc(CN3CCC(N4CCOCC4)CC3)c(O)c3ncccc23)c2cccnc12	40.8%	2.53% (active)	19.4	10.5%	41.7%	15.4%	18.5%	25.5%	9.1% (active)	34.5	11.1%	56.1%	8.58% (active)	53.5%	25.5	-21.1% (active)	6.51% (active)	64.5%	11.3%
O=C(NNc1nc2cc(F)ccc2n2c(CN3CCOCC3)ccc12)c1ccccc1	19.7%	17.4%	14.6	0.156% (active)	27.8%	9.17% (active)	2.97% (active)	6.29% (active)	1.54% (active)	23.6	5.32% (active)	8.12% (active)	17.3%	-0.227% (active)	14.8	0.468% (active)	4.33% (active)	-6.53% (active)	-15.6% (active)
CNC(=O)c1cc(Oc2ccc3c(c2)sc2nc(-c4cc(C(F)(F)F)cc(C(F)(F)F)c4)cn23)ccn1	44.8%	26.8%	25.4	38.3%	27%	35%	39.5%	61.3%	55.3%	67.7	29.4%	47.1%	48.2%	79.8%	65.1	36.2%	52.4%	34.5%	69.3%
C=C(c1ccc(C(=O)O)c(F)c1)c1cc2c(cc1C)C(C)(C)CCC2(C)C	80%	82.6%	76.4	81.5%	58.4%	78.1%	52%	96.6%	123%	108	71.9%	63.6%	85.7%	90.9%	77.9	72.8%	81.1%	95.8%	89.4%
